Screening data as filed in PubChem BioAssay.
In the library only some 15% were active in any assay of this set; here they are far more common.
SARS PLP yeast: blocks SARS-CoV papain-like protease in a yeast assay. S. cerevisiae expressing SARS-CoV PLpro, growth rescue. Potency, µM (highest dose often 32.9 µM), for inactives: at the top dose activity, positive = growth rescue, usual class: activators. hit rate 0.19% among 330,000; calls by dose curve; note: potency is the fitted concentration of half-maximal effect; 0% is about no effect; nearly all actives have a fitted effect of over 55% in size
HCMV antiviral: inhibitors of human cytomegalovirus. HFF cells, HCMV-luciferase reporter, 72 h; active compounds read low. hit rate 4.5% among 410,000. activity change, negative = inhibition, % at 57.5 µM; in the data active = activity change below about -60%; inconclusive = no clear call, values can overlap the other calls; inactive = above about -39%; note: % is set by controls: 0 for no effect and ±100 for the full control effect
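Two compound doses tested in HFFs infected with HCMV-luciferase, MOI 1 PFU/cell, 72 h at 37C. Lysate luminescence read with OneGlo; data normalized against buffer-only and 10uM Salinomycin inhibitor controls.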
Pf growth 96h: inhibits malaria parasite growth, 96 h. AID 504834. hit rate 6.9% among 320,000. Potency, µM (doses to about 28.7 µM), without a hit: top-dose activity change, negative = inhibition, hits mostly inhibitors. P. falciparum luciferase reporter growth, 96 h; note: potency is the fitted concentration of half-maximal effect; % is set by controls: 0 for no effect and ±100 for the full control effect
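Two-generation exposure (96 h) targets delayed-death phenotype. Reporter parasites carrying integrated firefly luciferase, in red cells at 2% hematocrit and 0.05% parasitemia final, kept at 37 C, 5% CO2; luminescence loss indicates inhibition.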
HCV inh: inhibitors of hepatitis C virus infection; Huh7.5.1 HCVcc-Cre infection, luciferase reporter, 44 h; Potency, µM (doses to about 41.8 µM), inactives show at the highest dose activity change, negative = inhibition, actives largely listed as inhibitors; hit rate 3.4% among 340,000; AID 651820; note: potency is the fitted concentration of half-maximal effect; % is set by controls: 0 for no effect and ±100 for the full control effect
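1,000 cells/well; 4 h culture; + compound; + HCVcc-Cre (~0.5 moi); 44 h; luciferase substrate, RT 15 min; read 15 sec.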
Sm TGR inh: inhibitors of Schistosoma mansoni thioredoxin glutathione reductase; AID 485364; purified TGR, DTNB reduction, TNB absorbance 405 nm; Q962Y6; Potency, µM (doses to about 114 µM), without a hit: top-dose activity change, negative = inhibition, most hits filed as inhibitors; hit rate 3% among 360,000; note: potency is the fitted concentration of half-maximal effect; % is set by controls: 0 for no effect and ±100 for the full control effect; nearly all actives have a fitted effect of over 60% in size
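TGR 20 nM + NADPH 100 uM (dispensed conc.), cpd preinc 15 min RT; start with NADPH (500 uM addition) then DTNB (15 mM addition). Kinetic TNB absorbance, 405 nm filter. Four-parameter Hill fit across titration.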
Pf growth 48h: P. falciparum growth inhibition at 48 hours (one generation); hit rate 5.9% among 310,000; Potency, µM (doses to about 28.7 µM), for inactives: top-dose activity change, negative = inhibition, usual class: inhibitors; P. falciparum luciferase growth in erythrocytes, 48 h; AID 504832; note: potency is the fitted concentration of half-maximal effect; % is set by controls: 0 for no effect and ±100 for the full control effect
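A one-generation exposure of luciferase-tagged malaria parasites in RPMI 1640/Albumax erythrocyte culture, 37 C and 5% CO2. Inhibition is inferred from decreased luminescence after adding detection reagent.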
Starred values were filed as active, the others as inactive; ? = inconclusive; . = no result given; [ ] = another dose, or the depositor's remark. Unless noted, calls come from the whole dose curve; as a rule, active = well fitted curve in the direction sought with a large enough effect; inconclusive = small, poorly fitted or top-dose-only effect, or another doubt; inactive = no such curve, though single readings can be large; an effect the other way counts as inactive or inconclusive.

SMILES	SARS PLP yeast	HCMV antiviral	Pf growth 96h	HCV inh	Sm TGR inh	Pf growth 48h
CCc1ccccc1NC(=O)c1noc2c1CC(C(C)(C)C)CC2 (centres undefined)	.	-10	.	.	8%	.
CCOc1ccccc1Nc1nc(-c2cccnc2)cs1	-6%	17	0%	10µM*	-1%	13µM*
CS(=O)(=O)N1CCC(C(=O)NCc2ccco2)CC1	-1%	-13	19%	18%	?	29%
CCOC(=O)c1[nH]c(C)c(C(=O)/C=C/c2ccc(C(=O)O)cc2)c1C	19%	-34	?	-9%	-6%	12µM*
Cc1ncc([N+](=O)[O-])n1CCOC(=O)NC(NCc1ccccc1Cl)C(Cl)(Cl)Cl (centres undefined)	-48%	-22	?	9%	-1%	?
CCOc1ccccc1NC(=O)CCN(c1ccc(C)cc1)S(=O)(=O)c1ccccc1	22%	?	12µM*	?	-14%	?
COc1ccccc1NC(=O)Nc1ccc2c(c1)OCCO2	2%	53	4%	-3%	-1%	56%
CN1CC(=O)Nc2ccccc2C1=O	0%	29	-6%	6%	5%	32%
COc1ccc(S(=O)(=O)N(C)CC(=O)N2CCCCCC2)cc1OC	3%	-38	9.3µM*	4%	1%	-4%
CCOC(=O)C1=CN(C(C)C)CCC1=O	.	0	.	-72%	.	.
CC1CCN(c2ccc(-c3cccs3)nn2)CC1	-4%	-66*	10%	0%	?	-49%
CC(C(=O)NCc1ccco1)n1nc(-c2ccccc2)c2cc(Cl)ccc21 (centres undefined)	5%	?	?	-10%	-22%	.
Clc1ccc(-n2cc(-c3ccc(Br)cc3)[n+]3c2CCCCC3)cc1	-1%	-30	?	-3%	-3%	?
Cc1cc(C)cc(NC(=O)CCN2CCCC2)c1	0%	-5	?	?	58%	16%
CC(=O)Nc1ccc(NC(=O)c2ccc3sc([C@H]4C[C@H](O)[C@@H](CO)O4)nc3c2)cc1	.	-12	.	.	.	.
CN(CC1COc2ccccc2O1)C(=O)c1ccc(Cl)c(S(=O)(=O)N2CCCCCC2)c1 (centres undefined)	-4%	?	?	?	-25%	?
COc1ccc(NC(=O)/C(C#N)=C/c2cccnc2)c(OC)c1	-1%	-8	1µM*	6%	-11%	-20%
COc1cc(C(=O)Nc2ccc(C(=O)c3cccs3)cc2)cc(OC)c1OC	-5%	-33	9.3µM*	?	-11%	?
O=[N+]([O-])c1ccc2cn(-c3ccccc3)nc2c1	-16%	-68*	323%	?	1%	253%
COc1ccc(NS(=O)(=O)c2cccs2)cc1S(=O)(=O)N1CCOCC1	9%	-36	39%	11%	-2%	-9%
CCn1cc([N+](=O)[O-])c(C(=O)N2N=C(c3ccccc3)CC2c2ccc([N+](=O)[O-])cc2)n1 (centres undefined)	17%	-19	?	-30%	-2%	13µM*
CN(Cc1ccccc1C(F)(F)F)C(=O)C1CCC(=O)N(CC2CCCCC2)C1 (centres undefined)	.	-13	.	.	.	.
CC(=O)c1ccc(N2CCN(C(=O)c3cc(-c4cccnc4)nc4ccc(Br)cc34)CC2)cc1	0%	-24	-13%	?	.	?
O=C(Nc1ccc(-c2csc(-c3ccccc3)n2)cc1)c1ccccc1	-5%	-101*	?	?	0%	?
CCCCCCCCCC(=O)O[C@H]1CC[C@H]2[C@@H]3CCC4=CC(=O)CC[C@]4(C)[C@H]3CC[C@]12C	.	.	8.5µM*	.	.	12µM*
SMILES	SARS PLP yeast	HCMV antiviral	Pf growth 96h	HCV inh	Sm TGR inh	Pf growth 48h
COc1ccc(/C=C/C(=O)NCCSCc2ccco2)cc1OC	0%	-26	-19%	2%	10µM*	-4%
CCCC(O)(CCN1CCCCC1)c1ccc(OCC)cc1 (centres undefined)	-9%	26	0%	?	4µM*	.
O=C(Nc1ccc(N2CCCCC2)cc1)c1ccc2ccccc2n1	-4%	12	123%	10µM*	-2%	345%
CCc1cc(=O)oc2c3c(cc(OCC(=O)NCCCOC)c12)OC(C)(C)CC3	-1%	-69*	0%	?	-7%	0%
C#CCOCCOCCOCCNc1nc(N2CCN(C(=O)[C@H]([C@@H](C)CC)n3cc(CCCCN)nn3)CC2)nc(N2CCN(C(=O)[C@H](CCCCN)n3cc(CCC(=O)O)nn3)CC2)n1	5%	-2	88%	-11%	7%	12%
COc1ccc(C(C)=O)cc1CSCCC(=O)O	-4%	-31	9%	7%	0%	13%
O=C(Nc1ccc(Oc2ccccc2)cc1)c1ccc2sc([C@H]3C[C@H](O)[C@@H](CO)O3)nc2c1	.	-100*	.	.	.	.
Cc1c([N+](=O)[O-])cnc(Sc2ccccc2)c1[N+](=O)[O-]	.	-99*	.	?	.	.
CCSc1nnnn1-c1ccccc1	3%	8	?	7%	0%	.
CN(CCC#N)C(=O)COC(=O)c1ccccc1C(=O)c1ccc(Cl)c([N+](=O)[O-])c1	-2%	-97*	-23%	2.8µM*	13µM*	-23%
CCc1ccc(-c2nc3c(c(SCc4ccc(F)cc4)n2)Cc2c(CO)cnc(C)c2O3)cc1	.	-26	.	.	15%	.
O=C(CC1NCCc2ccccc21)Nc1ccc(Oc2ccccc2)cc1 (centres undefined)	-3%	?	?	11µM*	0%	352%
CCc1ccc(NCc2cc3cc4c(cc3n(CC(=O)Nc3ccc(C)cc3)c2=O)OCO4)cc1	.	34	.	.	?	.
COCCN1C(=O)N(c2cccc(OC)c2)C(=O)C1CC(=O)Nc1cccc(F)c1 (centres undefined)	-10%	-4	4.1µM*	0%	6%	-1%
CN(C)c1ccc(CNC(=O)c2cnc3sc(N4CCOCC4)nn3c2=O)cc1	.	-32	.	.	-6%	.
CCc1nn(CC(=O)NCc2ccc(OC)c(OC)c2)c(=O)c2cc3sc(C)cc3n12	.	37	.	.	-7%	.
CCC1(C)Cc2ccccc2C(=S)N1 (centres undefined)	1%	-27	6%	18%	.	-16%
CCc1ccc(CNC(=O)C2CCN(C(=O)c3ccc(-n4c(C)cc5ccccc54)s3)CC2)cc1	.	-34	.	.	1%	.
COCCNc1nc(NCc2cccc(OC)c2)c2sc(-c3ccccc3)cc2n1	.	-21	.	.	.	.
COc1ccc(OC)c(-c2cc(C(=O)Nc3ccc(C)c(C)c3)no2)c1	.	26	.	.	1%	.
CCOC(=O)c1c(-c2ccccc2)nnn1-c1nc(OCC)nc(N2CCCCC2)n1	1%	?	34%	6.3µM*	2%	?
CC1(C)CC(NC(=O)COc2ccccc2Cl)CC(C)(C)N1	1%	?	1%	26%	.	75%
O=C(CSc1nc2ccccc2c(=O)[nH]1)Nc1ccccc1C(F)(F)F	1%	-22	?	0%	7%	13%
